Of roughly 7,900 targets only a part is listed; those with a hit were picked by preference. About 0.6% of all pairs of compound and target were hits. A number with no mark means an inactive call.
Key:
Test in all cases: log2 fold change, soluble protein after heating vs DMSO (PISA); higher = thermal stabilisation; K562 cells, 10 uM, 30 min; active = over 0.2 and 3.5 SD of the protein, either way, in both replicates (recomputed)
[1] = target: YAE1 (UniProt Q9NRH1)
Outline: (§1)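 Soluble protein was defined as the supernatant after 21,000xg for 90 min. It came from K562 cells at 2×10^6 cells/mL given 10 μM compound for 30 min, heated in aliquots for 3 min across 48°C-58°C, pooled, and extracted in PBS with 0.5% NP-40 at 4°C, and was quantified by TMTpro 16plex LC-MS/MS with equalised channel sums. Thermal stability against control samples, from duplicates, is reported as log2 fold change.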

[2] = target: YBX1 (UniProt P67809)
Outline: as §1

[3] = target: YES1 (UniProt P07947)
Outline: as §1

[4] = target: YIPF4 (UniProt Q9BSR8)
Outline: as §1

[5] = target: YIPF5 isoform 3 (UniProt Q969M3)
Outline: as §1

[6] = target: YIPF6 (UniProt Q96EC8)
Outline: as §1

[7] = target: YLPM1 (UniProt P49750)
Outline: as §1

[8] = target: YOD1 (UniProt Q5VVQ6)
Outline: as §1

[9] = target: YPEL5 (UniProt P62699)
Outline: as §1

YES1, sequence (P07947 whole entry, looked up): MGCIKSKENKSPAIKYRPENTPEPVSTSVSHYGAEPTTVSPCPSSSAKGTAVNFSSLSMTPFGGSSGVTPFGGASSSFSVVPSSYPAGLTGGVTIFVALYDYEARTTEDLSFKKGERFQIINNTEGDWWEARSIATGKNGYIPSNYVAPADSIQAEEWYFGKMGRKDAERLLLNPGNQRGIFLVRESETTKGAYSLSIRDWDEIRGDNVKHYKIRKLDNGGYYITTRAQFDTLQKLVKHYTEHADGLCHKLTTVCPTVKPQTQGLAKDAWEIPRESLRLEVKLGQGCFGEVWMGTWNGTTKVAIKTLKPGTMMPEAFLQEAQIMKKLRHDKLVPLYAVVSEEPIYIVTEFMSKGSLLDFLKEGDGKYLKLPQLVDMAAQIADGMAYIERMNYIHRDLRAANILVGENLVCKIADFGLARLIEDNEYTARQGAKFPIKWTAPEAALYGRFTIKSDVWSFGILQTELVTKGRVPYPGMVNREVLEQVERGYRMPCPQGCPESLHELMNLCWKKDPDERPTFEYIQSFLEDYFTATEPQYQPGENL
YAE1, sequence (Q9NRH1 whole entry, looked up): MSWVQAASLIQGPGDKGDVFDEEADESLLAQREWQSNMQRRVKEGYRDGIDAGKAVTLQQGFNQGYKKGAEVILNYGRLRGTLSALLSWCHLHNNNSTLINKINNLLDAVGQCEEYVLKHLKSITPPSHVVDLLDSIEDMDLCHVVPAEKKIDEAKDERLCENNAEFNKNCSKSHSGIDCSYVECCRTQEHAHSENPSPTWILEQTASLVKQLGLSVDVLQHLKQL
YIPF4, sequence (Q9BSR8 whole entry, looked up): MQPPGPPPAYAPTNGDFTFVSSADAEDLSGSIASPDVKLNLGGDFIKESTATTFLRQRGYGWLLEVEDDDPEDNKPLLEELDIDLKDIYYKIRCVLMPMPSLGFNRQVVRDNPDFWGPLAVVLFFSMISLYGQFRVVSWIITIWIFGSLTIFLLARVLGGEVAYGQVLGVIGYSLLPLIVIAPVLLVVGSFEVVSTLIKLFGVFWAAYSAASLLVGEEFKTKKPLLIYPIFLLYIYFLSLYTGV
YIPF5 isoform 3, sequence (Q969M3 whole entry, looked up, canonical isoform): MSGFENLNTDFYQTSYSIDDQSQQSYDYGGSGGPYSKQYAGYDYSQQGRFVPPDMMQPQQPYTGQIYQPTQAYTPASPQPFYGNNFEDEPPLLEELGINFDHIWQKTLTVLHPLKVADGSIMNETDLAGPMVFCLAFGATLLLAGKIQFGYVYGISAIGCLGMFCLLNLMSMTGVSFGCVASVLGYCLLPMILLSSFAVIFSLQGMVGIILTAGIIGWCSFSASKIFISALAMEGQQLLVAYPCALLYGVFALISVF
YLPM1, sequence (P49750 whole entry, looked up): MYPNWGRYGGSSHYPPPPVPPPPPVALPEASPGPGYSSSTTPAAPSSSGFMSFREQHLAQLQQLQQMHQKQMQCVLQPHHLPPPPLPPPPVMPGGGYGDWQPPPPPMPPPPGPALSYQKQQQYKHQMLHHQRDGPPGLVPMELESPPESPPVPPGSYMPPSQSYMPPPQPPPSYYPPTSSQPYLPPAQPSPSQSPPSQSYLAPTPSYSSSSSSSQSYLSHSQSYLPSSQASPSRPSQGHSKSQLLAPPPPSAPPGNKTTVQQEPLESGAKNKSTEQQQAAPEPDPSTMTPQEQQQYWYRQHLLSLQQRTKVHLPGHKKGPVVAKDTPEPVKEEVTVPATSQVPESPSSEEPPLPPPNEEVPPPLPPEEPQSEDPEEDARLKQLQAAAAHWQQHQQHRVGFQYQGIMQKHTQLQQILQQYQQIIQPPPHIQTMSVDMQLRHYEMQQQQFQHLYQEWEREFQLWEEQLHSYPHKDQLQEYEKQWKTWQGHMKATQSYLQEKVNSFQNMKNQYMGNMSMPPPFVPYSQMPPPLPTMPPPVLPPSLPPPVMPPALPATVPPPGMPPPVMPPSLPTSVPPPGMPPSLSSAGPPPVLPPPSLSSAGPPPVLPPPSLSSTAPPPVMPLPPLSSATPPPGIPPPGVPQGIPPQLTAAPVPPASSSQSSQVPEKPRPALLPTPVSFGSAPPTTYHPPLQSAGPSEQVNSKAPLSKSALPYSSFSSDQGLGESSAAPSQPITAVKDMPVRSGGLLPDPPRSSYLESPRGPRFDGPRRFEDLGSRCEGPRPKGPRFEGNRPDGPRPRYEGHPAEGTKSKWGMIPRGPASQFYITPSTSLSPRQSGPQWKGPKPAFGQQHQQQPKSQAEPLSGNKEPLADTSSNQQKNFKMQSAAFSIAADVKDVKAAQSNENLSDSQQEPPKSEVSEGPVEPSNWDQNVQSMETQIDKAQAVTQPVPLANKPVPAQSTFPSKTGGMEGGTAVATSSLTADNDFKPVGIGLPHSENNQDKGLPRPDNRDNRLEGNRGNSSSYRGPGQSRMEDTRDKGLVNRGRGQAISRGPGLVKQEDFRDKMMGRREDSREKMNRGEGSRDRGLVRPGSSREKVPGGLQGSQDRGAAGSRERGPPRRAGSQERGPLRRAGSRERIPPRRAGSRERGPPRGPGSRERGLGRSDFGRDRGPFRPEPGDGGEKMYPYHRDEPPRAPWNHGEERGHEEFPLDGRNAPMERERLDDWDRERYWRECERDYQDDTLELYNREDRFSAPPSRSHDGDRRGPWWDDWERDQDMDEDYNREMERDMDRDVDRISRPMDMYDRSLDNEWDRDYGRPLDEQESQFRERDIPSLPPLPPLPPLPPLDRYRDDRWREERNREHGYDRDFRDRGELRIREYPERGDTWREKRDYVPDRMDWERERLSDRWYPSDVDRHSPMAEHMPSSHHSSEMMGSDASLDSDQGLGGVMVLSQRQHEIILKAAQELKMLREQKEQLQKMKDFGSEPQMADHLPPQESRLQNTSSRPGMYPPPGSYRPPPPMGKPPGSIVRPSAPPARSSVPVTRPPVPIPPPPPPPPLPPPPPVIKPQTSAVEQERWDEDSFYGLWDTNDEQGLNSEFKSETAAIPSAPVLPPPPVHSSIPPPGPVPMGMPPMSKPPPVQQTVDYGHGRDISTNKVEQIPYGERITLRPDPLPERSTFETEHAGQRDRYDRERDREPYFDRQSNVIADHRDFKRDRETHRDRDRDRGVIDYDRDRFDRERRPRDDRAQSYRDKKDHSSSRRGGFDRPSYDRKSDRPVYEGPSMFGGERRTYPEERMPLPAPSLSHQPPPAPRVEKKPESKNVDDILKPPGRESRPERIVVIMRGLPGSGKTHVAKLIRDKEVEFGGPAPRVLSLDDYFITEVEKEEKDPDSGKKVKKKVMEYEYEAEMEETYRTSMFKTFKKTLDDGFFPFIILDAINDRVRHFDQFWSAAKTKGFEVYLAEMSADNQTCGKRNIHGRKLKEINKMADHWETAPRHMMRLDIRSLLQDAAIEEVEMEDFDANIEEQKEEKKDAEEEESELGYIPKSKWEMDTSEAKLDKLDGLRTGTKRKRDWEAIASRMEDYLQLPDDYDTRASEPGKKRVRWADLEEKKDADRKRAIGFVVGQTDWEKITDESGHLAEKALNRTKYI
YPEL5, sequence (P62699 whole entry, looked up): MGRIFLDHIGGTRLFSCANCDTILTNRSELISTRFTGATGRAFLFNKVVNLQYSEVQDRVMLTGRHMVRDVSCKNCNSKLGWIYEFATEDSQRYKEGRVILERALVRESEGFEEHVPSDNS
YBX1, sequence (P67809 whole entry, looked up): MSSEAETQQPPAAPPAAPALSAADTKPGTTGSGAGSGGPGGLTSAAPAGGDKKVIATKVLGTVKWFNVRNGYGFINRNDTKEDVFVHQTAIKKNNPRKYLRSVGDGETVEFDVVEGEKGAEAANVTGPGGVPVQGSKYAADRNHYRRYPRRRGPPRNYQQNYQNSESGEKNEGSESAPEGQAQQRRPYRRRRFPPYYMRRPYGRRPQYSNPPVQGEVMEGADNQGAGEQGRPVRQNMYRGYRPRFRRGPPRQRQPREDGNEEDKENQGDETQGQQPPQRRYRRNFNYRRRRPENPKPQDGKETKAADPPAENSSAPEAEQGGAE
YIPF6, sequence (Q96EC8 whole entry, looked up): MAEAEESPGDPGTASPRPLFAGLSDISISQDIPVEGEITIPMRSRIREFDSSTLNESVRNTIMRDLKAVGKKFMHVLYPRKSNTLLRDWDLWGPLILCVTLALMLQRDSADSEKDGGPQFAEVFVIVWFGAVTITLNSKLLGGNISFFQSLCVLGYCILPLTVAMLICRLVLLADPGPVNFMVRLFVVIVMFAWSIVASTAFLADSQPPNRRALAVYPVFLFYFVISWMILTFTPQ
YOD1, sequence (Q5VVQ6 whole entry, looked up): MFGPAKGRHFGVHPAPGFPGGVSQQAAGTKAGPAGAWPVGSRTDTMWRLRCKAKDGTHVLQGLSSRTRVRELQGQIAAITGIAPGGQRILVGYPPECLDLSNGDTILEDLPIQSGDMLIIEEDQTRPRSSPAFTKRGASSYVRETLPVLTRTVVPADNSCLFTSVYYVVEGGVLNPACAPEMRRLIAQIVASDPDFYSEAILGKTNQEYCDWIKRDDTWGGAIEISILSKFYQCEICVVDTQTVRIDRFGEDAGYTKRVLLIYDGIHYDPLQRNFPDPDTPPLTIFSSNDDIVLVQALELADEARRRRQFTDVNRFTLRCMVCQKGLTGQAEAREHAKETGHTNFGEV

Structure (SMILES)	log2 fold change [1]	log2 fold change [2]	log2 fold change [3]	log2 fold change [4]	log2 fold change [5]	log2 fold change [6]	log2 fold change [7]	log2 fold change [8]	log2 fold change [9]
CNC(=O)c1ccccc1Nc1nc(Nc2ccc(N3CCOCC3)cc2OC)ncc1Cl	-0.002	0.01	-0.623 (active)	0.062	0.088	-0.006	-0.006	0.011	0.08
O=C1NC(=O)C(c2cnc3ccccn23)=C1c1cn2c3c(cc(F)cc13)CN(C(=O)N1CCCCC1)CC2	-0.02	0.126	0.011	-0.087	0.032	0.01	0.026	-0.079	-0.064
Oc1cc(-c2nc(-c3ccccc3)[nH]c2-c2ccncc2)ccc1Cl	-0.015	-0.053	-0.112	-0.054	-0.05	-0.041	-0.024	-0.02	0.213
Cn1cc(-c2ccc3c(c2)CCN3C(=O)Cc2cccc(C(F)(F)F)c2)c2c(N)ncnc21	-0.095	-0.199	-0.284	0.03	-0.014	-0.035	0.077	0.023	-0.077
Cc1nc(Nc2ncc(C(=O)Nc3c(C)cccc3Cl)s2)cc(N2CCN(CCO)CC2)n1 [dasatinib]	0.152	0.167	-0.737 (active)	0.021	0.055	0.256	-0.062	-0.115	-0.004
CC1=C(C(=O)Nc2cc3cn[nH]c3cc2F)C(c2ccc(C(F)(F)F)cc2)CC(=O)N1 (stereo not given)	-0.001	0.044	-0.012	-0.019	-0.007	0.055	-0.01	0.023	0.058
CC(C)C[C@@H](C=O)NC(=O)[C@H](CC(C)C)NC(=O)[C@H](CC(C)C)NC(=O)OCc1ccccc1	0.007	0.083	0.068	-0.016	-0.012	0.02	0.028	0.045	0.05
C[C@@H](N)c1ccc(C(=O)Nc2ccnc3[nH]ccc23)cc1	0.1	0.28	0	-0.089	-0.077	-0.013	-0.037	-0.04	0.163
Cc1ccc(Sc2cncc3sc(C(N)=O)cc23)cc1	-0.012	-0.124	0.03	-0.023	0.071	-0.018	-0.008	0.009	0.01
O=C1NC(=O)/C(=C\c2ccc3nccnc3c2)S1	-0.037	-0.009	-0.09	0.04	0.009	0.025	0.046	0.129	-0.002
c1cn2cc(-c3ccc4cn[nH]c4c3)nc(Nc3ccc(N4CCOCC4)cc3)c2n1 [entospletinib]	-0.07	0.162	-0.219	-0.015	-0.161	-0.046	-0.105	-0.013	0.009
CN1CC[C@H](c2c(O)cc(O)c3c(=O)cc(-c4ccccc4Cl)oc23)[C@H](O)C1 [alvocidib]	0.249 (active)	0.295	-0.029	0.027	0.003	0.022	0	-0.088	-0.234
CN1CCN(c2nc(C3=C(c4c[nH]c5ccccc45)C(=O)NC3=O)c3ccccc3n2)CC1 [sotrastaurin]	0.074	0.016		0.113	0.034	-0.648 (active)	0.021	0.034	-0.102
FC(F)(F)c1ccc(/C=C/c2nc(COc3ccc(CCCCn4ccnn4)cc3)co2)cc1 [mubritinib]	-0.062	-0.031	-0.067	0.024	0.012	0.036	-0.038	0.108	-0.202
C[C@H](Nc1ncnc2nc[nH]c12)c1cc2cccc(Cl)c2c(=O)n1-c1ccccc1 [duvelisib]	-0.021	-0.208	0.062	0.163	-0.107	0.259	0.08	0.033	-0.084
CNC(=O)c1ccc(Nc2ncc(C(F)(F)F)c(NCc3nccnc3N(C)S(C)(=O)=O)n2)cc1 [defactinib]	0.026	0.301	-0.199	-0.016	-0.019	-0.041	-0.019	-0.103	-0.073
CC[C@H](C)n1cc(C)c2c(C(=O)NCc3c(C)cc(C)[nH]c3=O)cc(-c3ccc(N4CCNCC4)nc3)cc21	0.02	-0.063	0.112	-0.016	-0.041	-0.039	0.067	0.081	0.109
Cc1ccc(C(=O)N(CCCN)[C@@H](c2nc3cc(Cl)ccc3c(=O)n2Cc2ccccc2)C(C)C)cc1 [ispinesib]	0.063	-0.093	-0.097	-0.024	0.08	0.02	0.034	-0.042	-0.039
NCC(=O)Nc1ccc(-n2nc(C(F)(F)F)cc2-c2ccc3c(ccc4ccccc43)c2)cc1	-0.011	0.055	0.001	-0.004	0.021	0.071	-0.069	-0.015	0.129

Reference: the supplement of paper PMC10849652
